Bioassay records: PubChem BioAssay, National Center for Advancing Translational Sciences (NCATS)
HT1080NT lethal = kills 2HG-producing HT-1080-NT fibrosarcoma cells. HT-1080-NT fibrosarcoma viability, CellTiter-Glo ATP luminescence, 48 h. Potency, µM (doses to about 46.1 µM), without a hit: at the highest dose activity, negative = less viability, actives largely listed as cytotoxic. 360,000 tested, 1.6% active. AID 686970;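 also: NT is the 2HG producing partner of a matched IDH1 knockdown line; potency is read from the fitted curve at half-maximal effect; 0% = DMSO-treated cells and -100% = media-only wells without cells; nearly all actives have a fitted effect of over 55% in size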
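Fibrosarcoma NT cells, 750 per well in 5% FBS RPMI, were exposed to compound for 48 hours. Viability: CellTiter-Glo luminescence.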
uPA generation = blocks generation of uPA at the cell surface; Potency, µM (top dose mostly 38.3 µM), for inactives: top-dose activity change, negative = inhibition, most hits filed as inhibitors; 330,000 tested, 0.31% active; AID 540303; cell surface uPA generation assay, qHTS; active = well fitted inhibition curve with a large enough effect; inconclusive = small, poorly fitted or top-dose-only effect; inactive = no such curve, though single readings can be large or run the other way; tested in mouse RAW 264.7 cells; also: potency is read from the fitted curve at half-maximal effect; nearly all actives have a fitted effect of over 55% in size
TDP1 cell CPT = growth inhibition of DT40 Tdp1-/-;hTDP1 cells with camptothecin (screen for TDP1 inhibitors). chicken DT40 Tdp1-/-;hTDP1 cells + 20 nM CPT, ATP luminescence, 48 h. Potency, µM (top dose mostly 46.2 µM), without a hit: at the highest dose activity change, negative = growth inhibition, actives largely listed as inhibitors. 420,000 tested, 12% active. AID 686979; also: potency is read from the fitted curve at half-maximal effect; nearly all actives have a fitted effect of over 55% in size
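Chicken DT40 Tdp1-/- cells stably complemented with human TDP1 were seeded at 400 cells/well in medium containing 20 nM camptothecin, exposed to pin-transferred compounds, and grown at 37 °C for at least 48 hr. Viability was read as ATP luminescence.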
HT1080 IDH1KD tx = kills HT-1080 cells with IDH1 knockdown; Potency, µM (top dose mostly 46.1 µM), for the others: at the top dose activity, negative = toxicity, usual class: cytotoxic; 360,000 tested, 2% active; HT-1080 IDH1 knockdown viability, ATP luminescence, 48 h;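 also: potency is read from the fitted curve at half-maximal effect; 0% = DMSO wells and -100% = cell-free medium wells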
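IDH1KD HT-1080 cells, 750/well, RPMI + 5% FBS; compound pinned after 2 h settling; 48 h, 37 °C; CellTiter-Glo luminescence; % activity normalised to DMSO and no-cell wells; curves fitted, classed by r2 and efficacy.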
TDP1 cell noCPT = qHTS for Inhibitors of human tyrosyl-DNA phosphodiesterase 1 (TDP1): qHTS in cells in absence of CPT. DT40 Tdp1-/- hTDP1 cells, no CPT, ATP luminescence, 48 h. Potency, µM (series often up to 46.2 µM), for the others: at the highest dose activity change, negative = growth inhibition, usual class: inhibitors. 420,000 tested, 15% active; also: potency is read from the fitted curve at half-maximal effect; nearly all actives have a fitted effect of over 55% in size
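No-CPT arm: Tdp1-/-;hTDP1 DT40 cells (400/well) plus compounds, incubated ≥48 hr at 37 °C. Readout CellTiter-Glo luminescence.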
IL-1B inflam inh = inhibitors of inflammasome signaling (IL-1 beta secretion) | THP-1 LPS/ATP IL-1B secretion, AlphaLISA, 16 h; hits give low values | activity change, % at 57.5 µM | 360,000 tested, 4.7% active; in the data active = activity change below about -50%; inconclusive = mostly about -30% to -49%
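THP-1 cells pretreated 1 hr with compounds (up to 57.5 uM final), then stimulated with LPS (250 ng/mL final) plus ATP (1.25 mM final); secreted IL-1B measured by AlphaLISA after 16 hr, decreased signal indicating inhibition.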
* marks the source's active call; other numbers are inactive results; ? = inconclusive; . = no result shown. Compounds with a hit are over-represented: about 19% of the library has one in this group of screens. Unless noted, calls follow the shape of the dose curve; as a rule, active = well fitted curve in the direction sought with a large enough effect; inconclusive = small, poorly fitted or top-dose-only effect, or another doubt; inactive = no such curve, though single readings can be large; an effect the other way counts as inactive or inconclusive. Unless noted, % is scaled to controls: 0 for no effect and ±100 for the full control effect.

SMILES	HT1080NT lethal	uPA generation	TDP1 cell CPT	HT1080 IDH1KD tx	TDP1 cell noCPT	IL-1B inflam inh
CCCCCCCCCCCCCCCC(=O)C(F)(F)F	.	.	8.4%	.	-5.2%	.
COc1ccc(NC(=O)c2ccc3c(c2)C(=O)N(Cc2ccncc2)C3=O)cc1S(N)(=O)=O	-2.9%	1.5%	-0.2%	-15.4%	-13.3%	8.3
O=C(OCc1cn([C@H]2C[C@H](c3ccccc3)N(CC3CCCCC3)C[C@@H]2O)nn1)c1ccccc1	-6.3%	.	?	-7.3%	?	23.0
COc1cc(C(C)=O)ccc1OCC(=O)Nc1ccc(C)c(S(=O)(=O)N2CCCCCC2)c1	-22.5%	-7.3%	8.2µM*	-21.5%	16.4µM*	-58.8*
CCCN(C(=O)CCl)C1=CCCCC1	10.3µM*	.	18.4µM*	?	13µM*	-87.4*
O=C(CCn1c(=O)c2ccccc2n(Cc2cccc(F)c2)c1=O)NCc1ccc2c(c1)OCO2	.	.	-24.3%	.	-27.1%	.
C[C@@H]1CCCCO[C@@H](CN(C)S(=O)(=O)c2ccc(F)cc2)[C@@H](C)CN([C@H](C)CO)C(=O)c2cc(NC(=O)c3ccccc3)ccc2O1	-21.2%	.	?	-8.3%	?	-0.7
CCOC(=O)C1(CCc2ccccc2)CCN(Cc2ccc(O)cc2)CC1	-4.5%	?	16.4µM*	-13.4%	20.6µM*	-22.7
COc1ccc(NS(=O)(=O)c2ccc(N3CCCCS3(=O)=O)cc2)cc1Cl	.	.	8.2µM*	.	4.61µM*	.
[O-]/[N+](=C\c1ccncc1)c1ccccc1	6.5%	2.1%	20.6µM*	0.7%	?	-1.5
CC(C)Cc1nc(N2CCN(C(=O)C(C)C)CC2)c(C#N)c2c1CCC2	-0.5%	0.5%	20.6µM*	-17.3%	?	-12.1
O=C(Nc1ccccc1C(=O)NCCCN1CCOCC1)c1cccc([N+](=O)[O-])c1	0.0%	7.1%	-10.1%	-13.1%	7.3%	-8.9
C=CCc1cc(C=Nc2ccc(N3CCOCC3)cc2)cc(OCC)c1O	-1.3%	-7.0%	-27.8%	-2.9%	16.4µM*	-15.6
Nc1ncnc2c1ncn2[C@@H]1O[C@H](C(=O)N2CCN(c3ccc(Cl)cn3)CC2)[C@@H](O)[C@H]1O	?	.	-25.6%	?	20.6µM*	2.0
CS(=O)(=O)N1CCC(C(=O)Nc2cc(Cl)c(Cl)cc2Cl)CC1	-3.4%	5.6%	30.9%	3.0%	-20.0%	18.9
Cc1ccc(C)c(Cn2cnc3ccccc3c2=O)c1	.	.	-1.8%	.	?	.
CCOc1ccc(Sc2cc(C(=O)NCCCOC)c3ccccc3n2)cc1	.	.	20.6µM*	.	16.4µM*	.
CC(=O)Nc1ccc(N=Nc2ccccc2)cc1[N+](=O)[O-]	?	-1.3%	3.6%	-26.1%	-20.8%	-0.7
O=C(Cc1ccccc1)NNC(=S)NC(=O)c1cccs1	-27.2%	-1.2%	?	?	?	69.2
CCN(CC)S(=O)(=O)c1ccc(NC(=O)C(C)N(c2ccc(OC)cc2)S(C)(=O)=O)cc1 (configuration not stated)	0.6%	.	?	-1.9%	17.8µM*	-14.6
CCN(CC)S(=O)(=O)c1ccc(N2CCCC2)c(C(=O)OCC(=O)Nc2cc(C)on2)c1	-1.4%	3.0%	-14.1%	-17.0%	?	?
Cc1ccccc1NC1=C(Cl)C(=O)OC1OC(=O)c1ccco1 (configuration not stated)	?	-18.8%	25.9µM*	11.2µM*	23.1µM*	?
Fc1cccc(CCN2CCNC[C@@H]2Cc2ccccc2)c1	-3.8%	-15.4%	?	-7.7%	?	-14.6
Cc1ccc(-n2nnnc2-c2cnc(-c3cccnc3)nc2C(F)(F)F)cc1	-0.6%	-1.5%	18.4µM*	-11.5%	5.8µM*	-4.5
